# Hits are enriched below; roughly 7.9% of the tested compounds scored in any of these assays.
# HCV inh – inhibitors of hepatitis C virus infection; actives 3.4% (n = 340,000); Huh7.5.1 HCVcc-Cre infection, luciferase reporter, 44 h; Potency, µM (titrated, usually from 41.8 µM), for inactives: top-dose activity change, negative = inhibition, most hits filed as inhibitors; active = well fitted inhibition curve with a large enough effect; inconclusive = small, poorly fitted or top-dose-only effect, or another doubt; inactive = no such curve, though single readings can be large or run the other way; note: potency is the fitted concentration of half-maximal effect
#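 Reporter virus HCVcc-Cre (~0.5 moi) infects cells exposed to compound; seeding density 1,000 cells/well with 4 h settling beforehand. Luminescence, 15 sec read, taken 44 h post-infection following a 15 min RT substrate incubation.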
# Marburg entry inh – blocks Marburg virus binding to or entry into cells | Marburg virus pseudotyped entry inhibition, cell reporter | actives 1.8% (n = 300,000) | Potency, µM (highest dose often 37.8 µM), inactives show at the top dose activity change, negative = inhibition, most hits filed as inhibitors; calls by dose curve; tested in HEK293 cells; note: potency is the fitted concentration of half-maximal effect
# Lassa entry inh – blocks Lassa virus binding to or entry into cells. Lassa virus pseudotype entry inhibition, cell reporter. Potency, µM (top dose mostly 37.9 µM), for the others: top-dose activity change, negative = inhibition, most hits filed as inhibitors. actives 1.2% (n = 300,000). AID 540256; calls by dose curve; tested in HEK293 cells; note: potency is the fitted concentration of half-maximal effect; nearly all actives have a fitted effect of over 50% in size
# HCMV antiviral – blocks human cytomegalovirus replication; actives 4.5% (n = 410,000); activity change, negative = inhibition, % at 57.5 µM; HFF cells, HCMV-luciferase reporter, 72 h; active compounds read low; in the data active = activity change below about -60%; inconclusive = no clear call, values can overlap the other calls; inactive = above about -39%
#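 Compounds were evaluated in HFFs infected with an HCMV luciferase reporter virus (MOI 1 PFU/cell). Luciferase in lysates collected 72 h post infection served as the replication measure.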
# FMDV inh – foot and mouth disease virus antiviral activity. FMDV antiviral cell-based qHTS. actives 1.2% (n = 410,000). Potency, µM (top dose mostly 57.9 µM), for inactives: at the top dose activity change, negative = inhibition, hits mostly inhibitors; calls by dose curve; tested in HEK293T cells; note: read-out not given here; potency is the fitted concentration of half-maximal effect; nearly all actives have a fitted effect of over 45% in size
# Active calls of the source: *; ? = inconclusive; . = not tested or not shown; + = active, no number; ! = repeats disagree; [ ] = remark or other dose. % is set by controls: 0 for no effect and ±100 for the full control effect.
SMILES,HCV inh,Marburg entry inh,Lassa entry inh,HCMV antiviral,FMDV inh
CC(=O)c1cc2c(cc1N/C(=N/S(=O)(=O)c1ccc(C)cc1)c1ccc(F)cc1)OCO2,.,.,6%[46.1 µM],-17,51%
Cc1cc2nc(/N=C(\N)NC(=O)C(C)C)nc(C)c2cc1C,11µM*,?,?,-28,-27%
O=C(O)c1cccnc1Cl,9%,-1%,-1%,7,-15%
COc1ccc(-c2nn(C)c3sc(C(=O)NCc4ccco4)cc23)cc1OC,?,-1%,0%,13,-12%
C[C@@H]1CC[C@H]2C(=O)N(Cc3cccc([N+](=O)[O-])c3)C[C@H](O)CN2[C@@H]1c1cccc(Br)c1,.,-10%[14.2 µM],7%[14.3 µM],.,.
NC(=S)Nc1cccc2cccnc12,16%,19%,1%,-79*,-10%
Cc1ccc(-n2c(-c3ccc(Cl)cc3)c[n+]3c2CCC3)cc1,?,.,.,-91*,?
CCCOc1cccc(C2c3c(-c4ccccc4O)n[nH]c3C(=O)N2Cc2ccco2)c1 (centres undefined),.,?,?,-72*,-20%
CCn1nc(C)cc1C(=O)NCC1CCC2(CCN(Cc3ccccc3F)CC2)O1 (centres undefined),.,.,.,.,0%
COc1ccccc1N1CCN(C(=O)/C=C/c2c(Cl)nc3ccccn23)CC1,11µM*,?,?,?,?
Cc1ncc([N+](=O)[O-])n1CC(C)O (centres undefined),2.8µM*,.,.,0,-14%
COc1ccc(CNC(=O)c2cnc3sc(N4CCCCCC4)nn3c2=O)cc1,.,.,?,-38,-7%
COc1ccc(-n2c(SCC(N)=O)nc3sc4c(c3c2=O)CCC4)cc1,10µM*,-3%[46.1 µM],7%,1,-24%
Cc1ccc(F)c(NC(=O)/C(C#N)=C(\O)c2ccc(C(C)(C)C)cc2)c1,17%,.,.,-63*,19%
CCOC(=O)c1c(C)[nH]c(C)c1S(=O)(=O)N1CCN(c2cccc(C(F)(F)F)c2)CC1,.,.,10%[46.1 µM],-101*,-16%
Cc1ccc(N2CC(c3nnc(NC(=O)c4ccco4)s3)CC2=O)cc1C (centres undefined),.,14%[46.1 µM],15%[46.1 µM],4,14%
Cc1[nH]c2ccccc2c1C(=O)CSc1nc2ccccc2c(=O)n1-c1ccccc1F,.,.,.,-89*,.
Cc1cc(C)c2nc(NC3=NCN(CCN4CCOCC4)CN3)nc(C)c2c1,.,2%,.,.,.
Cc1ccccc1-c1cc(C(=O)NCc2cccc(Br)c2)nn1CC1CC(c2cccc([N+](=O)[O-])c2)=NO1 (centres undefined),?,.,.,-8,-7%
CNc1nc(Cl)c(SC)c(N2CCOCC2)n1,0.89µM*,8%[46.1 µM],3%[46.1 µM],30,-16%
CC(=O)c1ccc(OCCCC(=O)Nc2cc(Cl)ccc2-n2cncn2)cc1,-24%,-12%,-2%,51,0%
CCC(C)(C)n1nnnc1C(c1cc2ccc(OC)cc2[nH]c1=O)N1CCc2ccccc21 (centres undefined),10%,?,-14%,13,-14%
CCN(CC)S(=O)(=O)c1ccc(C)c(NC(=S)Nc2cccc(S(=O)(=O)N3CCCCCC3)c2)c1,?,?,?,-77*,?
Cc1cccc(NC(=O)c2c([N+](=O)[O-])cnn2C)c1,5%,.,.,-14,-2%
CN(Cc1ccccc1)C(=O)COC(=O)c1cc(NS(=O)(=O)c2cccs2)ccc1O,10µM*,-14%,-25%,-22,?
SMILES,HCV inh,Marburg entry inh,Lassa entry inh,HCMV antiviral,FMDV inh
CCCN(CCC)C(=O)CSc1nc2n[nH]c(C)c2c(=N)n1-c1ccc(OCC)cc1,?,?,11µM*,.,-25%
O=C(Nc1nc2c(F)cccc2s1)c1ccc(S(=O)(=O)N2CCOCC2)cc1,.,.,5%[46.1 µM],30,-9%
COc1ccc(OCCCCn2c(C3CC(=O)N(c4cccc(Cl)c4)C3)nc3ccccc32)cc1 (centres undefined),.,-28%[46.1 µM],?,-7,?
Cc1ccc(C)c(S(=O)(=O)NC(C)CCc2ccccc2)c1 (centres undefined),-18%,?,-7%,8,60%
CCC1CN(CC(=O)NCc2cc(C)n(C)n2)Cc2cc(OC)ccc2O1 (centres undefined),.,.,.,.,12%
CCc1ccc(S(=O)(=O)NCCc2csc3nc(-c4ccccc4)nn23)s1,.,.,-4%[46.1 µM],-79*,18%
CCOC(=O)C(Cc1ccccc1)(Nc1ccccc1OC)C(O)c1ccc(C#N)cc1 (centres undefined),.,.,.,-66*,.
O=c1[nH]c(C2CCN(S(=O)(=O)Cc3ccccc3)CC2)nc2c1nnn2Cc1cccc(Cl)c1,19%,-13%[46.1 µM],-8%[46.1 µM],0,2%
CC1CCC(C(=O)C2C(=O)C3=C(CCCC3)C2=O)CC1 (centres undefined),.,-15%,.,.,.
Cc1cc(Nc2ccccc2Cl)nc(-c2ccccc2O)n1,?,?,-18%[46.1 µM],0,-25%
O=C(COC(=O)c1ccccc1C(=O)c1ccccc1)Nc1ccc(SC(F)F)cc1,-27%,?,16µM*,-13,?
CCN1C(=O)N(C)C2(c3ccccc3)N(C)C(=O)N(C)C12c1ccccc1 (centres undefined),14%,3%,0%,3,-4%
Cn1ncc([N+](=O)[O-])c1C(=O)Nc1cccc2ccccc12,-23%,?,9%[46.1 µM],-63*,13%
O=C(O)C(Cc1ccc(O)cc1)N1C(=O)C2CCCCC2C1=O (centres undefined),6%,.,.,-7,-14%
CCOc1nc(SCCOc2ccccc2)nc(N(C)C)n1,11µM*,?,-13%,-4,-19%
O=C(CSc1ccccn1)N1CCN(c2ccccc2)CC1,7%,16%,4%,38,37%
Nc1ncnc2c1ncn2[C@@H]1O[C@H](C(=O)NCC2CCN(Cc3ccccc3)CC2)[C@@H](O)[C@H]1O,.,.,.,-9,-11%
Cc1ccc(NC(=O)c2ccc(OC(F)(F)F)cc2)cc1S(=O)(=O)N(C)C,3.2µM*,?,?,-99*,32µM*
CCO[C@H](c1cc(OC)cc([N+](=O)[O-])c1OC)[C@H](C)C=CCC(=O)OC,.,1%[14.2 µM],.,.,.
CN1CCc2c(sc3c2c(=O)n(-c2ccc(Cl)cc2)c2nncn32)C1,9%,-2%,-4%,22,-9%
Cc1ccccc1Cn1cccc(C(=O)Nc2nc3ccccc3s2)c1=O,.,.,?,-71*,22µM*
CCc1ccccc1-n1nnnc1SCC(=O)Nc1cc(C)on1,-11%,-2%,-11%,9,-10%
Cc1ccc(N=Nc2c(C)[nH]n(C(N)=S)c2=O)cc1,2.8µM*,-26%[46.1 µM],?,22,28%
Cc1cc(-c2ccc(S(=O)(=O)N(C)c3ccc(C)c(C)c3)s2)on1,11µM*,.,.,-4,?
COc1ccc2nc(-c3ccccc3)nc(C3CCCCC3)c2c1,?,.,.,-3,-2%
CC(=O)N1CCCC(c2cc(C(=O)Nc3ccccc3)no2)C1 (centres undefined),.,.,.,-73*,35µM*
O=C(NCc1ccco1)c1ccc(S(=O)(=O)N2CCCc3ccccc32)cc1,16%,?,16µM*,-10,-28%
CC(=O)Nc1ccc(C#Cc2ccc(NC(C)=O)cc2)cc1,-6%,4.6µM*,7.3µM*,-72*,.
Cc1ccc(-c2nn(-c3ccccc3)cc2/C=N/NC(=O)c2ccc(Br)o2)cc1,-11%,?,-24%,22,28µM*
